Results from PubChem BioAssay.

Test: binders of probe aFSTL3 on microarray, primary screen, stem cell growth factor project, biochemical, small-molecule microarray, fluorescence 635/667 (AID 1064);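 also: measures binding of the biotinylated anti-FSTL3 antibody to printed compounds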
Conditions: higher = more signal
Work on COC(=O)c1ccc(OC)c(/C=C\CC(CCc2ccccc2)OC(C)=O)c1 (stereo not given) yielded a composite z-score of -0.28. C[N+](C)(C)CCCC[C@@H]1NC(=O)[C@H]2C[C@@H](C(=O)NCCCCCCN)[C@@H](c3cccc(OCCO)c3)N2C1=O showed a composite z-score of 1.71. In the case of C/C=C/[C@@H](CCn1cc([C@H](O)c2ccccc2)nn1)[Si](C)(C)c1ccc(OC)cc1, the composite z-score is reported as 0.683. Molecule CCCCCCCCCCC(O)C1C=CC2C(=O)NC(=O)C2N1Nc1ccccn1 (stereo not given) has a composite z-score of 0.444. COC(=O)[C@@]1(Cc2ccc(F)cc2)[C@H]2c3cc(C(=O)N(C)C)n(CCSCCO)c3C[C@H]2CN1C(=O)c1ccccc1 showed a composite z-score of 0.304. For CC1CC/C=C\[C@H]2OC34C=CCN(Cc5ccccc5)C(=O)[C@H]3N(CCO)C(=O)[C@@H]4C2C(=O)O1 (stereo not given in full), the composite z-score was 0.767. With C=C(COC)C(=O)CC[C@H](OC(=O)c1ccccc1-c1ccccc1C(=O)O)c1ccc(OCCO)cc1 the composite z-score was -0.249. In the case of C=CCC(OC(C)=O)[C@@H]1[C@@H](N(Cc2cc3ccccc3o2)C(=O)Cc2ccc(OC)cc2)c2cc(OCCCO)ccc2N1C(=O)c1ccc(-c2ccccc2)cc1 (stereo not given in full), the composite z-score is reported as 0.378. Molecule CC1CC/C=C\[C@H]2OC34C=CCN(c5ccc(Cl)cc5)C(=O)[C@H]3N(C(CO)C(C)C)C(=O)[C@]4(C)C2C(=O)O1 (stereo not given in full) has a composite z-score of -0.128. With O=C1O[C@@H](c2ccccc2)[C@@H](c2ccccc2)N2[C@@H](c3ccc(O)cc3)[C@]3(C(=O)Nc4ccc(C#CC5(O)CCCCCC5)cc43)[C@@H](C(=O)N3CCN(c4ncccn4)CC3)[C@H]12 the composite z-score was -0.381. CC[C@@H]1[C@@H]2C3C(=O)N(CC)C(=O)C3CC(=O)[C@@H]2[C@H](c2ccc(C)cc2)N1S(=O)(=O)c1ccc(C)cc1 (stereo not given in full) gave a composite z-score of -0.38. With COCCOC(=O)N1C(=O)[C@@]2(c3cc(C#CCCO)ccc31)[C@H](C(=O)NC[C@H](O)c1ccccc1)[C@H]1C(=O)O[C@H](c3ccccc3)[C@H](c3ccccc3)N1[C@@H]2c1ccccc1OCCO the composite z-score was -0.0841. Molecule C=CCOC(=O)[C@@H]1[C@H]2C(=O)O[C@H](c3ccccc3)[C@H](c3ccccc3)N2[C@H](c2ccc(OCCOC(=O)[C@@H]3C[C@@H]4C(=O)N[C@@H](CCCCNC(C)=O)C(=O)N4[C@@H]3c3ccc(O)cc3)cc2)[C@@]12C(=O)Nc1ccc(I)cc12 has a composite z-score of -0.101. Work on CC(C)CCC[C@@H](C)[C@H]1CC[C@@]2(C)C3=C(CC[C@]12C)[C@@]1(C)CC[C@H](OC(=O)c2ccc(N)cc2)C(C)(C)C1CC3 (stereo not given in full) yielded a composite z-score of -0.219. In the case of CCCN1C(=O)[C@@H]2Cc3c([nH]c4ccccc34)[C@@H](c3cccc(O)c3)N2C1=O, the composite z-score is reported as -0.588. Work on C=CCN1C(=O)[C@@]2(O[C@@H](CCn3cc([C@H](O)c4ccccc4)nn3)[C@H]([Si](C)(C)c3ccc(OC)cc3)[C@H]2C)c2cc(NC(=O)c3ccc(OC)cc3)ccc21 yielded a composite z-score of 0.027. For COc1ccc([Si](C)(C)[C@@H]2[C@@H](CC(=O)N(CCO)Cc3ccccc3)O[C@]3(C(=O)N(Cc4ccc(N5CCOC5=O)cc4)c4ccccc43)[C@H]2C)cc1, the composite z-score was 0.149. For COCCOC(=O)N1C(=O)[C@@]2(c3cc(C#Cc4ccc(OC)cc4)ccc31)[C@H](C(=O)N1CCc3cc(OC)c(OC)cc3C1)[C@H]1C(=O)O[C@H](c3ccccc3)[C@H](c3ccccc3)N1[C@@H]2c1ccc(O)cc1, the composite z-score was -0.285. Work on CC(C)CNC(=O)[C@@]1(C)c2ccccc2C(=O)N(Cc2ccccc2)[C@H]1c1ccc(CO)cc1 yielded a composite z-score of 1.69. For COc1ccccc1CN1C(=O)c2ccccc2[C@](Cc2ccccc2I)(C(=O)NCCN2CCOCC2)[C@@H]1c1ccc(CO)cc1, the composite z-score was -0.291. CCCCCCC#C[Si](O[C@H](c1ccccc1)c1cn(Cc2cccc(Cl)c2)nn1)(C(C)C)C(C)C showed a composite z-score of -0.194. COc1ccc([Si](C)(C)[C@@H]2[C@@H](CCO)O[C@]3(C(=O)N(Cc4ccccc4)c4ccc(N5CCCCC5=O)cc43)[C@H]2C)cc1 showed a composite z-score of -0.389. Work on COC(=O)[C@@]1(Cc2ccc(F)cc2)[C@@H]2[C@@H](CC(=O)[C@H]2CC(=O)C(=O)N2CCCC2)CN1C(=O)c1ccccc1 yielded a composite z-score of 0.664. COCCOC(=O)N1C(=O)[C@@]2(c3cc(C#CCCO)ccc31)[C@H](c1ccc(OCCO)cc1)N1[C@H](c3ccccc3)[C@H](c3ccccc3)OC(=O)[C@H]1[C@@H]2C(=O)N1CCc2cc(OC)c(OC)cc2C1 gave a composite z-score of -0.392. Molecule C=CC[C@]1(C(=O)NCC(O)CO)N=C(c2ccc(OCCCO)cc2)O[C@H]1c1ccccc1N=[N+]=[N-] (stereo not given in full) has a composite z-score of 0.227.
